Measured values: PubChem BioAssay AID1159580 (chemical genetic matrix, 2015)
In all, about 5,500 compounds went through this assay and about 2,000 (36%) were called active. Inconclusive results (about 18%) are left out. No stated cut-off is given here; in the data, active means normalized growth mostly below about 0.91 (no sharp cut-off); inconclusive means no clear call, values can overlap the other calls; inactive means mostly above about 0.92. Some of the results follow.

Assay: chemical genetic growth profiling, strain panel (AID 1159580);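 further: tested at 20 µM; growth read once vehicle control cultures reached saturation at 30 °C; 1 = growth at the plate median or of vehicle wells; lower values mean less growth of the strain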
Conditions: growth OD

Measured: normalized growth

C(=C(c1ccccc1)c1ccccc1)N1CCC1
inactive: S. cerevisiae deletion strains, locus YAL013W, strain DEP1, active compounds read low 1 | S. cerevisiae deletion strains, locus YBR229C, strain ROT2, active compounds read low 0.993 | S. cerevisiae deletion strains, locus YDL101C, strain DUN1, active compounds read low 0.96 | S. cerevisiae deletion strains, locus YDL134C, strain PPH21, active compounds read low 1.01 | S. cerevisiae deletion strains, locus YDR150W, strain NUM1, active compounds read low 0.87 | S. cerevisiae deletion strains, locus YEL061C, strain CIN8, active compounds read low 0.99 | S. cerevisiae deletion strains, locus YGR078C, strain PAC10, active compounds read low 0.997 | S. cerevisiae deletion strains, locus YGR229C, strain SMI1, active compounds read low 1 | S. cerevisiae deletion strains, locus YHR030C, strain SLT2, active compounds read low 0.972 | S. cerevisiae deletion strains, locus YHR087W, strain rtc3, active compounds read low 0.984 | S. cerevisiae deletion strains, locus YJL187C, strain SWE1, active compounds read low 1 | S. cerevisiae deletion strains, locus YJR043C, strain POL32, active compounds read low 1 | S. cerevisiae deletion strains, locus YJR075W, strain HOC1, active compounds read low 0.984 | S. cerevisiae deletion strains, locus YLR039C, strain RIC1, active compounds read low 1.01 | S. cerevisiae deletion strains, locus YLR058C, strain SHM2 (second series), active compounds read low 0.998 | S. cerevisiae deletion strains, locus YLR085C, strain ARP6, active compounds read low 0.998 | S. cerevisiae deletion strains, locus YLR262C, strain YPT6, active compounds read low 1.02 | S. cerevisiae deletion strains, locus YML094W, strain GIM5, active compounds read low 0.975 | S. cerevisiae deletion strains, locus YMR219W, strain ESC1, active compounds read low 0.988 | S. cerevisiae deletion strains, locus YMR263W, strain SAP30, active compounds read low 0.987 | S. cerevisiae deletion strains, locus YMR307W, strain GAS1, active compounds read low 1.02 | S. cerevisiae deletion strains, locus YNL153C, strain GIM3, active compounds read low 0.988 | S. cerevisiae deletion strains, locus YNL298W, strain CLA4 (second series), active compounds read low 1 | S. cerevisiae deletion strains, locus YNL322C, strain KRE1, active compounds read low 0.991 | S. cerevisiae deletion strains, locus YNR030W, strain Alg12, active compounds read low 1.03 | S. cerevisiae deletion strains, locus YPL055C, strain LGE1, active compounds read low 0.854 | S. cerevisiae deletion strains, locus YPL241C, strain CIN2, active compounds read low 0.9 | S. cerevisiae deletion strains, locus YPR135W, strain CTF4, active compounds read low 1.03 | S. cerevisiae strains, strain wild type, active compounds read low 1.01
